Bioassay records deposited in PubChem by ICCB-Longwood Screening Facility, Harvard Medical School.
This is a sample that favours compounds with a hit; in the whole collection about 1.4% have one here.
MenB inh = inhibitors of Mycobacterium tuberculosis MenB enzyme; P9WNP5; MenB enzyme assay, absorbance read-out; inhibition, % (concentration not given with the values); 100,000 compounds, 0.43% hits; AID 540299; in the data active means inhibition above about 21%, passing the limit was not always enough
PV pol inh = inhibitors of poliovirus RNA polymerase binding and polymerization; 150,000 compounds, 0.66% hits; poliovirus polymerase elongation, fluorescence polarization; active compounds read low; % elongation, % (compound at 16.7 µg/mL); P03300; in the data active means % elongation below about 90%
Target sequence (P03300 1749-2209 limits assumed): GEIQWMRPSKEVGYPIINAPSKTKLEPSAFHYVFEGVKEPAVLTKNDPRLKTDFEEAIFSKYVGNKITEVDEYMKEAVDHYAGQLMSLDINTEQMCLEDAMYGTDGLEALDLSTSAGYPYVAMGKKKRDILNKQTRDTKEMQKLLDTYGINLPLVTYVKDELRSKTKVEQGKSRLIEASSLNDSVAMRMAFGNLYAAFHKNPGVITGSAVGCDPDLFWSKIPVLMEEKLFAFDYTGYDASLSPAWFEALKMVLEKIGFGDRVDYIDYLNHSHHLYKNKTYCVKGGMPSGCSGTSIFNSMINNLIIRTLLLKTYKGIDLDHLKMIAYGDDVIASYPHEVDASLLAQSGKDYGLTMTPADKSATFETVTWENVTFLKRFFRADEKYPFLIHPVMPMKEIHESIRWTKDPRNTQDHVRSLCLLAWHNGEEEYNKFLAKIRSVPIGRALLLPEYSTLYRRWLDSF
MbtI inh = inhibitors of Mycobacterium tuberculosis siderophore enzyme MbtI. P9WFX0. purified MbtI enzyme, fluorescence intensity read-out. inhibition, % (no concentration beside the values). 100,000 compounds, 0.89% hits. AID 493033; in the data active means inhibition mostly above about 56%, no sharp cut-off; inactive means mostly below about 77%
AID504770 = growth inhibitors of E. coli YBA685 in a screen for V. cholerae RctB (chromosome II replication) inhibitors; E. coli YBA685 rctB-dependent plasmid, OD600 growth, 3 h; active compounds read low; AID 504770; 130,000 compounds, 0.27% hits; z-score (test concentration not listed); in the data active means z-score below about -2, passing the limit was not always enough
* = called active by the depositor; i = inactive; / = no result shown; ! = not confirmed by another sample.

SMILES	MenB inh	PV pol inh	MbtI inh	AID504770
CCOC(=O)CCc1c(C)nc2ncnn2c1C	/	/	-0.6	1.95
COc1ccc(C(=O)NCCn2cc(SCC(=O)Nc3ccccc3)c3ccccc32)cc1	-17.7	102.0	-5.3	-2.45*
O=C(OCc1cc(=O)oc2cc(O)ccc12)c1nc(Cl)ccc1Cl	-11.9	88.0*	-31.9	-0.35
Cc1ccc(NC(=O)Nc2cn(CC(C)C)c(=O)c3ccccc23)cc1N(C)C	/	73.0*	/	/
Cc1oc(-c2ccccc2)nc1C(=O)OCc1nc2ccccc2c(=O)n1CC#N	-12.0	113.0	-6.8	-1.05
CCCCCCC1CC=C(C(=O)O)CC1 (stereo not drawn)	-37.8	100.0	-15.9	-0.7
CC(C)Cc1nnc(NS(C)(=O)=O)s1	-30.7	102.0	94.6*	-0.1
O=C(O)c1ccc2ncsc2c1	/	88.0*	77.0	-0.35
COC(=O)c1c(N2C(=O)CCC2=O)sc2c1CCCC2	-2.1	101.0	-20.9	-3.2*
O=C(CSc1nc2ccccc2o1)N1CCN(S(=O)(=O)c2ccccc2)CC1	-14.1	103.0	14.1	0.65
CC(=O)c1ccc(NC(=O)C2=CC(c3cccs3)=NS(=O)(=O)N2C)cc1	/	-12.0*	/	/
O=C(Oc1nsnc1N1CCOCC1)c1ccccc1	-6.5	47.0*	/	-1.25
CCN(CC)S(=O)(=O)c1ccc2c(c1)nc(SCc1csc(NC(C)=O)n1)n2CC	-13.5	107.0	-2.8	-2.15
CCc1ccc(C2=CC(=O)C=CC2=O)cc1	1.8	102.0	43.1	-0.15
N#CCSc1nc2ccccc2c(=O)n1CC1CCC(C(=O)NCCc2ccccc2)CC1 (stereo not drawn)	/	/	/	2.1
CCOC(=O)C1=NN(c2ccccc2)C(=O)/C1=C\c1ccc(N(C)C)cc1	-108.8	103.0	98.0*	0.45
Clc1nc2ccc3nsnc3c2nc1Cl	11.1	42.0*	88.1	-0.05
CCN(CC)c1ccc(/C=C2\CC/C(=C\C(C)C)C2=O)cc1	-53.1	71.0	-3.2	-0.5
COC(=O)c1c(-c2cccs2)csc1NC(=O)c1cccc(Cl)c1	/	82.0*	/	/
CN(C)C(=O)CCCc1nc(-c2ccc(Cl)cc2)no1	-18.5	104.0	-7.6	-2.4*
C1CCC(N2CCN(C3CCCC3)CC2)C1	32.3*	99.0	-7.0	-0.3
CCCN(CCC)C(=O)Nc1cn(CC(C)C)c(=O)c2ccccc12	-23.9	97.0	120.1	0.3
COc1ccc(OCC(O)CNC(C)C)c(C(C)(C)C)c1 (stereo not drawn)	/	/	/	-0.05
CC(CNS(=O)(=O)c1ccccc1)(c1ccccc1)N1CCCCC1 (stereo not drawn)	/	100.0	-8.8	-4.1*
C=CCC1Cc2ccccc2C(C)N1 (stereo not drawn)	/	/	4.2	0.6
SMILES	MenB inh	PV pol inh	MbtI inh	AID504770
CCn1c(C2CC2)n[nH]c1=S	-15.3	/	87.1*	0.55
COc1ccc(-c2noc(=O)n2CCCC#N)cc1OC	31.1*	103.0	0.1	1.3
O=c1[nH]nc(Sc2ncn[nH]2)c(=O)[nH]1	-7.9	98.0	10.5	-0.7
COc1ccc(-c2cn3c(n2)sc2cc(C(=O)NCCCN4CCCCCC4)ccc23)cc1	/	100.0	/	/
Cc1cc(NC(=O)c2cccs2)cc(C)c1OCC(=O)N1CCOCC1	/	/	8.9	1.9
CN(CC(=O)Nc1ccc(F)cc1)C(=O)COc1ncnc2c1cnn2-c1ccccc1	-0.1	103.0	23.6	0.3
Nn1c(-c2ccco2)n[nH]c1=S	-18.6	106.0	63.5	1.2
Nc1nc(CN2CCCCC2)cs1	38.5*	101.0	-11.8	-0.75
Cn1c(=O)c(C(CC(=O)c2cc3ccccc3oc2=O)Nc2ccccc2)c(O)c2ccccc21 (stereo not drawn)	-22.6	112.0	/	-1.9
Cc1cc(C)nc(N2CCNCC2)n1	12.4	102.0	57.6	-0.1
Cn1c(=O)[nH]c2c(nc(-c3ccccc3)n2C)c1=O	4.9	109.0	/	2.1
COc1ccccc1Nc1nn2c(=O)c3ccc(C(=O)NCCCOC(C)C)cc3nc2s1	/	110.0	/	/
COc1ccc(-c2noc(=O)n2Cc2cccc(C)c2)cc1	11.3	103.0	-3.9	0.35
CCC(N)C(=O)c1ccc(Cl)cc1 (stereo not drawn)	32.3*	101.0	3.2	-0.45
CCCOC(=O)c1c(NC(=O)CSc2nc(-c3ccco3)cc(C(F)(F)F)n2)sc(C(=O)N(C)C)c1C	-3.4	99.0	37.2	-0.1
CCOC(=O)c1sc(CN2CCN(c3cccc(Cl)c3)CC2)nc1C	/	/	/	1
O=C(CCNS(=O)(=O)c1ccccc1)N1CCCC1	1.5	102.0	-7.8	0.25
Cc1ccc2nc(N=C(N)N)nc(C)c2c1	7.6	101.0	26.4	0.65
CCN1CCN(CCC(=O)Nc2ccc(C)cc2)CC1	37.1*	100.0	-1.0	-0.1
O=c1c(Br)cccc(Br)c1O	-169.4	105.0	39.0	-3.55*
COc1ccc(C(=O)Nc2nc3c(s2)Cc2cc(OC)ccc2-3)cc1	/	67.0*	/	/
CC1(C)CC(=O)C(C2(O)C(=O)c3ccccc3C2=O)C(=O)C1	/	/	-11.8	-0.9
CC(C)P(=O)(c1cccc(C(=O)O)c1)C(C)C	23.4*	102.0	/	0.55
Cc1cc(C(C)(C)CC(C)(C)C)ccc1OCCOCC[N+](C)(C)Cc1ccccc1	-0.2	94.0*!	-15.6	0.25
CCOC(=O)c1cnc2ccccn2c1=O	11.4	103.0	104.7	1.15
SMILES	MenB inh	PV pol inh	MbtI inh	AID504770
Cc1nn(-c2ccccc2)nc1CNS(=O)(=O)c1cccs1	/	/	/	-3.3*
CC1Cc2ccccc2N1C(=O)c1ccc(Cl)cc1 (stereo not drawn)	-26.7	103.0	-8.5	-1
CCn1c(=O)c2sccc2n2c(CCCC(=O)N3CCN(c4ccc(OC)cc4)CC3)nnc12	/	49.0*	/	/
CCCC(=O)Nc1ccc2oc(-c3ccccc3Br)nc2c1	3.1	101.0	64.4	-1
CC(C)c1nc(=S)c2ccccc2[nH]1	-56.3	103.0	86.2	-1.1
Cc1ccc(-c2cn3nc(N4CCC(C(=O)NCCN(C)C)CC4)sc3n2)cc1	5.0	99.0	-14.4	0.15
CC1Sc2ccc(C(=O)NCc3ccccn3)cc2NC1=O (stereo not drawn)	-42.0	87.0*	86.8*	-0.6
O=C1C=CC(=O)C(CCCCCCC2=CC(=O)C=CC2=O)=C1	11.3	101.0	95.7*	-0.1
O=C1NC(=O)C(C2CCS(=O)(=O)C2)C(=O)N1 (stereo not drawn)	-5.6	100.0	-0.5	0.15
C=CCn1c(Cc2nnc(SCC(=O)c3ccccc3)n2CC=C)nnc1SCC(=O)c1ccccc1	-11.3	102.0	8.8	-0.25
Nc1nonc1C(=O)NN=c1c(=O)c2ccccc2c1=O	i	47.0*	-26.4	-0.8
CC(=O)Nc1ccc(C2N=C(c3cnccn3)NN2)cc1 (stereo not drawn)	-25.8	100.0	-0.8	-0.5
CCC(=O)NC(CC)Cc1ccccc1 (stereo not drawn)	-3.3	104.0	/	0.15
Cc1cc2nn(-c3ccccc3)nc2cc1NC(=O)c1ccccc1	/	/	-4.8	-0.85
O=S(=O)(NC1CCc2ccccc21)c1ccc(S(=O)(=O)N2CCCC2)cc1 (stereo not drawn)	39.3*	102.0	-4.8	1.4
CCc1c(C)sc(NC(=O)/C=C/c2cccs2)c1C(=O)OC	-42.3	100.0	-17.9	-1
CC1C(=O)NN=C1C(=O)N/N=C\c1cccnc1 (stereo not drawn)	34.7*	99.0	36.7	0.25
O=C(O)C1Nc2c(I)cccc2C2C=CCC12 (stereo not drawn)	-16.8	93.0	102.8*	-0.7
